Reference: the supplement of paper PMC10849652
Of roughly 7,900 targets only a part is listed; those with a hit were picked by preference. About 0.6% of all pairs of compound and target were hits.

Columns and labels:
Test in all cases: log2 fold change, soluble protein after heating vs DMSO (PISA); higher = thermal stabilisation; K562 cells, 10 uM, 30 min; active = over 0.2 and 3.5 SD of the protein, either way, in both replicates (recomputed)
erlotinib = compound: C#Cc1cccc(Nc2ncnc3cc(OCCOC)c(OCCOC)cc23)c1 [erlotinib]
Method in brief: (§1)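 Values are thermal stability changes relative to control samples and are taken from duplicates. They are stated as log2 fold changes. Before quantification by TMTpro 16plex LC-MS/MS with equalised channel sums, K562 cells at 2×10^6 cells/mL were treated with 10 μM compound for 30 min, heated in aliquots for 3 min across 48°C-58°C, pooled, extracted in PBS with 0.5% NP-40 at 4°C, and centrifuged at 21,000xg for 90 min to give the soluble supernatant.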

[1] = compound: C/C(=N\NC(=O)C1=CC(=CC=C1)S(=O)(=O)N2CCOCC2)/C3=C(C=CC(=C3)Cl)O
Method in brief: as §1

[2] = compound: C1=CC(=C(C=C1Cl)C2=NC3=NC=CN=C3C(=N2)NC4=CC=NC=C4)F
Method in brief: as §1

[3] = compound: C1=CC(=CC=C1C2=NC3=C(N2)C=C(C=C3)C(=O)N)OC4=CC=C(C=C4)Cl
Method in brief: as §1

[4] = compound: C1=CC2=C(C=CC(=C2)/C=C\3/C(=O)NC(=NCC4=CC=CS4)S3)N=C1
Method in brief: as §1

[5] = compound: C1=CC2=NC=CN=C2C=C1/C=C/3\C(=O)NC(=O)S3
Method in brief: as §1

[6] = compound: C1=CC=C(C=C1)C2=NC(=C(N2)C3=CC=NC=C3)C4=CC(=C(C=C4)Cl)O
Method in brief: as §1

[7] = compound: C1=CC=C2C(=C1)C3=NNC4=CC=CC(=C43)C2=O
Method in brief: as §1

[8] = compound: C1CCN(C1)C(=O)NC2=CC=CC(=C2)NC3=NC=C(C(=N3)NCCC4=CN=CN4)Br
Method in brief: as §1

[9] = compound: C1CN(CCC1(CC2=CC=C(C=C2)Cl)N)C3=NC=NC4=C3C=CN4
Method in brief: as §1

IRAK-1-4 Inhibitor I = compound: C1COCCN1CCN2C3=CC=CC=C3N=C2NC(=O)C4=CC(=CC=C4)[N+](=O)[O-] [IRAK-1-4 Inhibitor I]
Method in brief: as §1

ibrutinib = compound: C=CC(=O)N1CCC[C@@H](n2nc(-c3ccc(Oc4ccccc4)cc3)c3c(N)ncnc32)C1 [ibrutinib]
Method in brief: as §1

[10] = compound: CC(=O)c1cnc2ccc(-c3cc(Cl)c(O)c(Cl)c3)nc2c1N[C@H]1CC[C@H](CN(C)C)CC1
Method in brief: as §1

ralimetinib = compound: CC(C)(C)Cn1c(N)nc2ccc(-c3[nH]c(C(C)(C)C)nc3-c3ccc(F)cc3)nc21 [ralimetinib]
Method in brief: as §1

[11] = compound: CC(C)(O)CC(=O)NCCn1ccc2ncnc(Nc3ccc(Oc4cccc(C(F)(F)F)c4)c(Cl)c3)c21
Method in brief: as §1

[12] = compound: CC(C)C1=C2N=C(C=C(N2N=C1)NCC3=CC=CC=C3)NCCCCCCN
Method in brief: as §1

[13] = compound: CC(C)C[C@@H](C=O)NC(=O)[C@H](CC(C)C)NC(=O)[C@H](CC(C)C)NC(=O)OCc1ccccc1
Method in brief: as §1

pinometostat = compound: CC(C)N(C[C@H]1O[C@@H](n2cnc3c(N)ncnc32)[C@H](O)[C@@H]1O)[C@H]1C[C@@H](CCc2nc3cc(C(C)(C)C)ccc3[nH]2)C1 [pinometostat]
Method in brief: as §1

[14] = compound: CC1=C(C(CC(=O)N1)C2=CC=C(C=C2)C(F)(F)F)C(=O)NC3=C(C=C4C(=C3)C=NN4)F
Method in brief: as §1

[15] = compound: CC1=C(C2=C(C=C1)C(=O)C3=CC=CC=C3N2CCCN)C
Method in brief: as §1

Measured: log2 fold change

GMEB2 (UniProt Q9UKD1)
inactive: erlotinib 0.003 | [1] 0.039 | [2] 0.168 | [3] 0.004 | [4] -0.009 | [5] 0.047 | [6] -0.022 | [7] -0.117 | [8] -0.105 | [9] 0.024 | IRAK-1-4 Inhibitor I -0.021 | ibrutinib 0.061 | [10] -0.022 | ralimetinib 0.018 | [11] -0.158 | [12] 0.006 | [13] -0.128 | pinometostat 0.145 | [14] 0.004
active: [15] -0.367

GDE1 (UniProt Q9NZC3)
inactive: erlotinib 0.014 | [1] 0.065 | [2] 0.055 | [3] 0.019 | [4] -0.047 | [5] 0.05 | [6] -0.029 | [7] -0.023 | [8] 0.003 | [9] 0.13 | IRAK-1-4 Inhibitor I -0.052 | ibrutinib 0.031 | [10] -0.009 | ralimetinib 0.02 | [11] -0.033 | [12] 0.067 | [13] 0.049 | pinometostat 0.054 | [14] 0.106 | [15] 0.266

GTF2E1 (UniProt P29083)
UniProt P29083, sequence (P29083 whole entry, looked up): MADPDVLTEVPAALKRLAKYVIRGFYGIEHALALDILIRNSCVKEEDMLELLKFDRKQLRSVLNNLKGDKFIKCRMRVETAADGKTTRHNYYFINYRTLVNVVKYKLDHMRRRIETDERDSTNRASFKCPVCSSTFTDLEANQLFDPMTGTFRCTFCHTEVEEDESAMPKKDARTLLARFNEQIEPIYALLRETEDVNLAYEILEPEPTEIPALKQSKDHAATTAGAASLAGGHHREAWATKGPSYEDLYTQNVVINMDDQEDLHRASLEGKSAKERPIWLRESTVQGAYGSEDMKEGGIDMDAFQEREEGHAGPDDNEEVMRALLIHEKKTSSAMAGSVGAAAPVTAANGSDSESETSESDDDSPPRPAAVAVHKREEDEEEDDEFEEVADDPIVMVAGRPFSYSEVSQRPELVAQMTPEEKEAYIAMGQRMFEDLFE
inactive: erlotinib 0.067 | [1] 0.145 | [2] 0.046 | [3] -0.002 | [4] 0.094 | [5] 0.007 | [6] 0.025 | [7] 0.039 | [8] -0.076 | [9] 0.017 | IRAK-1-4 Inhibitor I -0.048 | ibrutinib -0.06 | [10] -0.051 | ralimetinib -0.018 | [11] -0.178 | [12] -0.147 | [13] 0.016 | pinometostat -0.046 | [14] 0.003 | [15] -0.007

GCC2 (UniProt Q8IWJ2)
UniProt Q8IWJ2, sequence (Q8IWJ2 whole entry, looked up): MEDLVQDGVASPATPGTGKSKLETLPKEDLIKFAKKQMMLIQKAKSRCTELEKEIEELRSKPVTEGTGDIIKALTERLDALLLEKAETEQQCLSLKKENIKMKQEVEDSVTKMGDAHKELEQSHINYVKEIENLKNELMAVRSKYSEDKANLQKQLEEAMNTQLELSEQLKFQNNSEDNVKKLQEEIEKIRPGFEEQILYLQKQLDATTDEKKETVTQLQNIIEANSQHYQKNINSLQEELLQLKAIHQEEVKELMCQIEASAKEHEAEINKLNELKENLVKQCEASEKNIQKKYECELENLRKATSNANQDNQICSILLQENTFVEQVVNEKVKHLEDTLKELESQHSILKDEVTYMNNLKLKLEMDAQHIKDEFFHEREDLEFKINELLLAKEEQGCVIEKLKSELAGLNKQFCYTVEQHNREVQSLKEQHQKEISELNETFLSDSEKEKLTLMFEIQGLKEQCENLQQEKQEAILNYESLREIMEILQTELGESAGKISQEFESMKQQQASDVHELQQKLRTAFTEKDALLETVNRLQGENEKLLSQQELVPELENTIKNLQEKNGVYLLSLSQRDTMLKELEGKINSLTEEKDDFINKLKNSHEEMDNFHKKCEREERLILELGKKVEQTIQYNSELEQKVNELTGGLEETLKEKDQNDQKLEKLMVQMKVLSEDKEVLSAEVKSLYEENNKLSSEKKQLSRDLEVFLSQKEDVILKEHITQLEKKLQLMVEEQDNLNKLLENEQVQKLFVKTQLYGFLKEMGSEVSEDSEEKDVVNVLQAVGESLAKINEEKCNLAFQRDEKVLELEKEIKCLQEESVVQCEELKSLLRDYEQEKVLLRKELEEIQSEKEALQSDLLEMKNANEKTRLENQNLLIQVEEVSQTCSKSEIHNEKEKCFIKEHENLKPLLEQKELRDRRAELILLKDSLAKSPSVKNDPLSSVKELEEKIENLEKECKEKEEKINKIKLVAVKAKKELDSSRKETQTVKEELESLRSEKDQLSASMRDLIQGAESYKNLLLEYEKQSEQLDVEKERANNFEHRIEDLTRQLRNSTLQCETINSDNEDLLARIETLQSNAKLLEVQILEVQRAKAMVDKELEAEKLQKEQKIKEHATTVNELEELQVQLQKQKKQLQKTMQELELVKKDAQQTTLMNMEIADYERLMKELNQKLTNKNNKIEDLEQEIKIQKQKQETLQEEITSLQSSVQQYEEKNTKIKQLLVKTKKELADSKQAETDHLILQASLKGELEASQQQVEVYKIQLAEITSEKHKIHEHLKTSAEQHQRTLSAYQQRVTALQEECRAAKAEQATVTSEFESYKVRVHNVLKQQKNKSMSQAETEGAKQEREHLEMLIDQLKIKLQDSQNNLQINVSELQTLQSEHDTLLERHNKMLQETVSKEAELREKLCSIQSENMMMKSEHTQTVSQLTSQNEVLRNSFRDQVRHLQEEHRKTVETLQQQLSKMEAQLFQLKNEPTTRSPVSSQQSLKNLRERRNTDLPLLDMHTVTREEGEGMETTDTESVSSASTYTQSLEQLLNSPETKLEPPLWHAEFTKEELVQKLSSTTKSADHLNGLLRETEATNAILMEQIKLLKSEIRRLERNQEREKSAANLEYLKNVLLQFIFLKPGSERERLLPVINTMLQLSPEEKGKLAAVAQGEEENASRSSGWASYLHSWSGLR
inactive: erlotinib -0.062 | [1] 0 | [2] -0.155 | [3] -0.017 | [4] -0.076 | [5] 0.034 | [6] -0.032 | [7] -0.021 | [8] -0.054 | [9] -0.154 | IRAK-1-4 Inhibitor I -0.046 | ibrutinib -0.023 | [10] 0.105 | ralimetinib 0.131 | [11] 0 | [12] -0.075 | [13] 0.111 | pinometostat 0.198 | [14] 0.085 | [15] -0.091

GSTO1 (UniProt P78417)
UniProt P78417, sequence (P78417 whole entry, looked up): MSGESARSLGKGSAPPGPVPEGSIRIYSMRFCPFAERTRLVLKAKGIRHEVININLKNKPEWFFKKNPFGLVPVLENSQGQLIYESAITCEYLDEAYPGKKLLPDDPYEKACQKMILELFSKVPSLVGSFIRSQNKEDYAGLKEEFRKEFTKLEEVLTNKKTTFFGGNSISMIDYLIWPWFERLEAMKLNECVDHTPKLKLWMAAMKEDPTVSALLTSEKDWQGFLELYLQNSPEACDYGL
inactive: erlotinib -0.009 | [1] 0.007 | [2] 0.065 | [3] -0.001 | [4] 0.006 | [6] 0.095 | [7] 0.031 | [8] -0.005 | [9] 0.008 | IRAK-1-4 Inhibitor I 0.073 | ibrutinib -0.029 | [10] 0.006 | ralimetinib 0.021 | [11] -0.029 | [12] 0.066 | [13] -0.045 | pinometostat -0.047 | [14] 0.021 | [15] 0.021
active: [5] 0.278

GALK1 isoform 2 (UniProt P51570)
inactive: erlotinib 0.002 | [1] 0.082 | [2] 0.158 | [3] -0.023 | [4] -0.08 | [5] 0.016 | [6] 0.07 | [7] 0.055 | [8] -0.094 | [9] 0.076 | IRAK-1-4 Inhibitor I 0.046 | ibrutinib 0.024 | [10] 0.018 | ralimetinib 0.081 | [11] -0.081 | [12] -0.004 | [13] -0.121 | pinometostat 0.041 | [14] 0.023 | [15] -0.018

HMGB3 (UniProt O15347)
UniProt O15347, sequence (O15347 whole entry, looked up): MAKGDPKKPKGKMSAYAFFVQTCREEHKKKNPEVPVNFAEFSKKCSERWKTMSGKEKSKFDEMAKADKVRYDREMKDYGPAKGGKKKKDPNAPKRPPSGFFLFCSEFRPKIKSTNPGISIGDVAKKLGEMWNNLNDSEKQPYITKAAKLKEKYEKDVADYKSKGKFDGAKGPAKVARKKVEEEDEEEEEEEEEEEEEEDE
inactive: erlotinib -0.037 | [1] -0.002 | [2] 0.047 | [3] 0.011 | [5] -0.042 | [6] 0.095 | [7] -0.006 | [8] -0.025 | [9] 0.023 | IRAK-1-4 Inhibitor I 0.071 | ibrutinib 0.038 | [10] 0.083 | ralimetinib 0.163 | [11] -0.007 | [12] 0.068 | [13] 0.001 | pinometostat -0.019 | [14] -0.003 | [15] 0.016
active: [4] -0.267

GTF3C5 isoform 3 (UniProt Q9Y5Q8)
inactive: erlotinib 0.085 | [1] 0.293 | [2] -0.078 | [3] -0.049 | [5] -0.056 | [6] -0.089 | [7] 0.079 | [8] -0.067 | [9] -0.038 | IRAK-1-4 Inhibitor I -0.028 | ibrutinib 0.046 | [10] 0.047 | ralimetinib 0.01 | [11] -0.025 | [12] -0.293 | [13] 0.083 | pinometostat 0.109 | [14] 0.147 | [15] -0.171
active: [4] -0.413

GALNT2 (UniProt Q10471)
inactive: erlotinib -0.052 | [1] 0.043 | [2] 0.021 | [3] 0 | [4] 0.009 | [5] 0.022 | [6] 0.028 | [7] 0.046 | [8] 0.009 | [9] 0.042 | IRAK-1-4 Inhibitor I 0.009 | ibrutinib -0.019 | [10] -0.006 | ralimetinib 0.014 | [11] 0.027 | [12] -0.021 | [13] -0.02 | pinometostat -0.02 | [14] -0.028 | [15] 0.007

HOOK3 (UniProt Q86VS8)
UniProt Q86VS8, sequence (Q86VS8 whole entry, looked up): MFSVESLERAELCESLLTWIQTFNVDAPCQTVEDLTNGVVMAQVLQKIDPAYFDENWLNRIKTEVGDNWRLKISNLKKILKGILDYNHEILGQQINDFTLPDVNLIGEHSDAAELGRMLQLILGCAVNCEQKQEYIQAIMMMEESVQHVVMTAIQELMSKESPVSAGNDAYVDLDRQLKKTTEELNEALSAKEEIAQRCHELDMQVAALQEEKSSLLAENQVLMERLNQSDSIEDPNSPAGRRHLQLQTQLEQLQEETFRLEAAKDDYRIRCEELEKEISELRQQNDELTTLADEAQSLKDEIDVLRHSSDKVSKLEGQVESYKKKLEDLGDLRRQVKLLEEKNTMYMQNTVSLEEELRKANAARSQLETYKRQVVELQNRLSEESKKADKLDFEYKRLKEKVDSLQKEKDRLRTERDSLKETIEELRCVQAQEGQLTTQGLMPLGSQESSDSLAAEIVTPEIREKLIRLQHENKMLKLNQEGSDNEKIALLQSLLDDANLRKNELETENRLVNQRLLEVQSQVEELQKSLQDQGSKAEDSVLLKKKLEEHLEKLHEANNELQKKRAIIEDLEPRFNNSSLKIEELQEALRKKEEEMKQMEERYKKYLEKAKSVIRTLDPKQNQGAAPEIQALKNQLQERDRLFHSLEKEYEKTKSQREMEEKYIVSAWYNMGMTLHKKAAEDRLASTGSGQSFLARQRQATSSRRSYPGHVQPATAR
inactive: erlotinib 0.04 | [1] 0.039 | [2] 0.009 | [3] -0.008 | [4] 0.055 | [5] 0.032 | [6] -0.002 | [7] -0.036 | [8] -0.005 | [9] -0.024 | IRAK-1-4 Inhibitor I 0.003 | ibrutinib -0.057 | [10] -0.018 | ralimetinib 0.033 | [11] -0.109 | [12] -0.138 | [13] 0.056 | pinometostat 0.024 | [14] 0.008 | [15] 0.02

GLA (UniProt P06280)
inactive: erlotinib 0.016 | [1] 0.019 | [2] -0.018 | [3] -0.021 | [4] -0.018 | [5] -0.017 | [6] -0.034 | [7] -0.032 | [8] 0.026 | [9] 0.045 | IRAK-1-4 Inhibitor I 0.034 | ibrutinib 0.026 | [10] -0.031 | ralimetinib -0.05 | [11] -0.052 | [12] -0.199 | [13] 0.015 | pinometostat 0.02 | [14] 0.052 | [15] -0.051

GSK3A (UniProt P49840)
UniProt P49840, sequence (P49840 whole entry, looked up): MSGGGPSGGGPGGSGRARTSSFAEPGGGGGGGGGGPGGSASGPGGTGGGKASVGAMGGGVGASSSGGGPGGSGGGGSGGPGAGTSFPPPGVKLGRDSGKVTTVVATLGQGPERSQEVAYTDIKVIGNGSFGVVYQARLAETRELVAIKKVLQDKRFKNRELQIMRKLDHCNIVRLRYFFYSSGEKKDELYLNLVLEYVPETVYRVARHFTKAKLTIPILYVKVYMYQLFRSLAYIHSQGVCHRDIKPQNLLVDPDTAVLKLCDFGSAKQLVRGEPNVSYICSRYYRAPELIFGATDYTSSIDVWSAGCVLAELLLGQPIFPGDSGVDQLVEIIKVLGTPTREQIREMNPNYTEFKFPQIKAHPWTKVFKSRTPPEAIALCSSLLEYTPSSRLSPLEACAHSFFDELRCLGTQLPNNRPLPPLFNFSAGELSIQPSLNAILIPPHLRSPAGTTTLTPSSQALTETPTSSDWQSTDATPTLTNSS
active: [10] 0.303
inactive: erlotinib -0.02 | [1] 0.015 | [2] 0.01 | [3] 0.045 | [4] -0.001 | [5] -0.001 | [6] 0.18 | [7] 0.147 | [8] 0.131 | [9] 0.019 | IRAK-1-4 Inhibitor I 0.099 | ibrutinib 0.011 | ralimetinib -0.061 | [11] -0.107 | [12] 0.011 | [13] -0.022 | pinometostat -0.031 | [14] 0.011 | [15] 0.022

GPAT4 (UniProt Q86UL3)
inactive: erlotinib -0.017 | [1] -0.002 | [2] 0.06 | [3] -0.021 | [4] -0.016 | [5] -0.016 | [6] -0.01 | [7] 0.032 | [8] -0.087 | [9] 0.07 | IRAK-1-4 Inhibitor I -0.144 | ibrutinib -0.081 | [10] 0.044 | ralimetinib -0.058 | [11] -0.09 | [12] 0.145 | [13] 0.007 | pinometostat -0.029 | [14] -0.015 | [15] 0.047

GNL1 (UniProt P36915)
inactive: erlotinib 0.044 | [1] 0.046 | [2] 0.048 | [3] -0.028 | [4] 0.037 | [5] -0.004 | [6] 0.074 | [7] 0 | [8] 0.035 | [9] -0.055 | IRAK-1-4 Inhibitor I 0.07 | ibrutinib 0.037 | [10] 0.046 | ralimetinib 0.011 | [11] -0.063 | [12] -0.03 | [13] -0.014 | pinometostat -0.006 | [14] -0.037 | [15] -0.086

HLTF (UniProt Q14527)
UniProt Q14527, sequence (Q14527 whole entry, looked up): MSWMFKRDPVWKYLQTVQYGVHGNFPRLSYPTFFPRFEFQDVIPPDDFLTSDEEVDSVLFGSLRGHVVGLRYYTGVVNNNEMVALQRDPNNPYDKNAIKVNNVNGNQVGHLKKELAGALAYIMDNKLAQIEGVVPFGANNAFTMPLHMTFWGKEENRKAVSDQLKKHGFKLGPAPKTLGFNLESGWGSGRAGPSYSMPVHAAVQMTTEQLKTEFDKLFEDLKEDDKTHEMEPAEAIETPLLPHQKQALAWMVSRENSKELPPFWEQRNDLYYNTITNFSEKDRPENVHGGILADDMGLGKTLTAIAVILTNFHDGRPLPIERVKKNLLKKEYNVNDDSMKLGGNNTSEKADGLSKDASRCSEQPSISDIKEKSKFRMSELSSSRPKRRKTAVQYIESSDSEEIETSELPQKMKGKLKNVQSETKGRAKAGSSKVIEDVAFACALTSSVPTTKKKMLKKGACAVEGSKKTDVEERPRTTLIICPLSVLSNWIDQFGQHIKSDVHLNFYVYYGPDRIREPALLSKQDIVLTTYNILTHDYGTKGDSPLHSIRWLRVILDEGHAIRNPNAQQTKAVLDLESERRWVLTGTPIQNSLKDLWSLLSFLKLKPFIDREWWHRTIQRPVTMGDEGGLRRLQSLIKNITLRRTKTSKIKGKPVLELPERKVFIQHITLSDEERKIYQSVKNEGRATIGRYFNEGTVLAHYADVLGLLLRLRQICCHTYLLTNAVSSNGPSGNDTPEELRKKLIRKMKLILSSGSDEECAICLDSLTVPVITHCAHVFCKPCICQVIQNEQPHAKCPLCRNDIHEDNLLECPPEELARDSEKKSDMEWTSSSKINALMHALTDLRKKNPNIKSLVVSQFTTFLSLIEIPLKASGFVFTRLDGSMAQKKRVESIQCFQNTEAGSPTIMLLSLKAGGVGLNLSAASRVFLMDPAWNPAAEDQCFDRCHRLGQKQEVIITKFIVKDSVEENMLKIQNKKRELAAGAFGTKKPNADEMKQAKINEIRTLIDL
inactive: erlotinib -0.005 | [1] 0.018 | [2] 0.068 | [3] 0.039 | [4] 0.034 | [5] -0.067 | [6] -0.009 | [7] 0.044 | [8] -0.016 | [9] -0.011 | IRAK-1-4 Inhibitor I -0.026 | ibrutinib -0.028 | [10] -0.134 | ralimetinib -0.016 | [11] -0.022 | [13] 0.109 | pinometostat -0.024 | [14] -0.049 | [15] 0.176
active: [12] 0.332

FBXO7 (UniProt Q9Y3I1)
inactive: erlotinib 0.039 | [1] 0.033 | [2] 0.014 | [3] -0.055 | [4] 0.033 | [5] -0.038 | [6] 0.001 | [7] -0.014 | [8] 0.005 | [9] 0 | IRAK-1-4 Inhibitor I -0.008 | ibrutinib 0.036 | [10] -0.024 | ralimetinib -0.005 | [11] -0.068 | [12] 0.001 | [13] -0.013 | pinometostat 0.042 | [14] -0.021 | [15] 0.044
